In the supplement of paper PMC11732987, “Enantioselective OTUD7B fragment discovery through chemoproteomics screening and high-throughput optimisation” (Communications Chemistry, 2025):

How the values were obtained:
Assay in all cases: log2 ratio of Biotin-Ahx-Ub-VS probe labelling (fragment/DMSO); higher = less target engagement (more negative = stronger competition), active = hit call of the paper (q ≤ 0.05, log2 ratio ≤ -1)
Conditions in all cases: compound concentration: 200 uM; treatment time: 3 h
[1] = biological target: T1, USP42 (UniProt Q9H9J4)
T1 sequence (whole entry): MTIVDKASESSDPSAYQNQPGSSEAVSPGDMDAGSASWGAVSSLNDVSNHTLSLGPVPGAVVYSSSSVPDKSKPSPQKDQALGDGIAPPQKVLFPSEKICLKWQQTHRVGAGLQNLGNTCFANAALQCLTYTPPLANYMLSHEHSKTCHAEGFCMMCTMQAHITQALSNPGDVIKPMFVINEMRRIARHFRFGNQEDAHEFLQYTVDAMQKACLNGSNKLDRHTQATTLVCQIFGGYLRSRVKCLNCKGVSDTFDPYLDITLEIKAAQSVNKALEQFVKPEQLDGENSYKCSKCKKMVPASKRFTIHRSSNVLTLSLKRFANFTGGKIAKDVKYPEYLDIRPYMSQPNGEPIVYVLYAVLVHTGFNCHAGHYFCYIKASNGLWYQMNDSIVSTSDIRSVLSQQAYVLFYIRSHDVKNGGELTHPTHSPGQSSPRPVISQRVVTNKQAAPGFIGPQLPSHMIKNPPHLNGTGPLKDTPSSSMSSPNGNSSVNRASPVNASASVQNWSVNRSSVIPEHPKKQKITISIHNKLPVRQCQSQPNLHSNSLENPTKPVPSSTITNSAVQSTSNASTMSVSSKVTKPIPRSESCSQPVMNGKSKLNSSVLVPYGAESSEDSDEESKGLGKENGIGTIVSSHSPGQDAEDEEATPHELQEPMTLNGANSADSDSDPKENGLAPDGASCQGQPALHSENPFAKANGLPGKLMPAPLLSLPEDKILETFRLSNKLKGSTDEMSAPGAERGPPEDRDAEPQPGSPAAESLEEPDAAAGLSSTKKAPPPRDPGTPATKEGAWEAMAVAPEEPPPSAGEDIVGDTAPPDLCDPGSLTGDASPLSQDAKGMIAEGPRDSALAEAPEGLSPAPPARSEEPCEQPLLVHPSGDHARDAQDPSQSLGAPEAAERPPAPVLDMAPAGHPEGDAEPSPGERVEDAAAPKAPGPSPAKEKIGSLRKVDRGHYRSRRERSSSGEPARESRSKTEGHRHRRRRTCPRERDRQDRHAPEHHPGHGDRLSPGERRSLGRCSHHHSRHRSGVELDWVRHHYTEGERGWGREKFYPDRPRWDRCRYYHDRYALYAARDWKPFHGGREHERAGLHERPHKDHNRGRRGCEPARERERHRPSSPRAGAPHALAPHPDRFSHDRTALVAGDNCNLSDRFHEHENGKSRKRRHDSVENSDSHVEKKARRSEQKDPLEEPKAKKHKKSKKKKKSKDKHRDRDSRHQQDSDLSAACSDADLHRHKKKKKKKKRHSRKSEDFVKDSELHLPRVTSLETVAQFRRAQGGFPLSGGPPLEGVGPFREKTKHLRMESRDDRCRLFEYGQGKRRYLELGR
How it was run: (§1)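 Global-median-normalised Spectronaut label-free quantities were compared by unpaired t-test, and values are average log2 ratios of fragment over vehicle. Only proteins with ≥2 unique peptides were used. HEK293T lysate (495 µg per sample) was treated in triplicate with fragment at 200 µM or vehicle for 3 h and then with Biotin-Ahx-Ub-VS at 0.5 µM final for 1 h. Labelled DUBs were then NeutrAvidin-enriched, digested with LysC and trypsin, and run by diaPASEF LC-MS/MS.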

[2] = biological target: USP46 (UniProt P62068)
How it was run: as §1

[3] = biological target: T2, USP47 (UniProt Q96K76)
T2 sequence (whole entry): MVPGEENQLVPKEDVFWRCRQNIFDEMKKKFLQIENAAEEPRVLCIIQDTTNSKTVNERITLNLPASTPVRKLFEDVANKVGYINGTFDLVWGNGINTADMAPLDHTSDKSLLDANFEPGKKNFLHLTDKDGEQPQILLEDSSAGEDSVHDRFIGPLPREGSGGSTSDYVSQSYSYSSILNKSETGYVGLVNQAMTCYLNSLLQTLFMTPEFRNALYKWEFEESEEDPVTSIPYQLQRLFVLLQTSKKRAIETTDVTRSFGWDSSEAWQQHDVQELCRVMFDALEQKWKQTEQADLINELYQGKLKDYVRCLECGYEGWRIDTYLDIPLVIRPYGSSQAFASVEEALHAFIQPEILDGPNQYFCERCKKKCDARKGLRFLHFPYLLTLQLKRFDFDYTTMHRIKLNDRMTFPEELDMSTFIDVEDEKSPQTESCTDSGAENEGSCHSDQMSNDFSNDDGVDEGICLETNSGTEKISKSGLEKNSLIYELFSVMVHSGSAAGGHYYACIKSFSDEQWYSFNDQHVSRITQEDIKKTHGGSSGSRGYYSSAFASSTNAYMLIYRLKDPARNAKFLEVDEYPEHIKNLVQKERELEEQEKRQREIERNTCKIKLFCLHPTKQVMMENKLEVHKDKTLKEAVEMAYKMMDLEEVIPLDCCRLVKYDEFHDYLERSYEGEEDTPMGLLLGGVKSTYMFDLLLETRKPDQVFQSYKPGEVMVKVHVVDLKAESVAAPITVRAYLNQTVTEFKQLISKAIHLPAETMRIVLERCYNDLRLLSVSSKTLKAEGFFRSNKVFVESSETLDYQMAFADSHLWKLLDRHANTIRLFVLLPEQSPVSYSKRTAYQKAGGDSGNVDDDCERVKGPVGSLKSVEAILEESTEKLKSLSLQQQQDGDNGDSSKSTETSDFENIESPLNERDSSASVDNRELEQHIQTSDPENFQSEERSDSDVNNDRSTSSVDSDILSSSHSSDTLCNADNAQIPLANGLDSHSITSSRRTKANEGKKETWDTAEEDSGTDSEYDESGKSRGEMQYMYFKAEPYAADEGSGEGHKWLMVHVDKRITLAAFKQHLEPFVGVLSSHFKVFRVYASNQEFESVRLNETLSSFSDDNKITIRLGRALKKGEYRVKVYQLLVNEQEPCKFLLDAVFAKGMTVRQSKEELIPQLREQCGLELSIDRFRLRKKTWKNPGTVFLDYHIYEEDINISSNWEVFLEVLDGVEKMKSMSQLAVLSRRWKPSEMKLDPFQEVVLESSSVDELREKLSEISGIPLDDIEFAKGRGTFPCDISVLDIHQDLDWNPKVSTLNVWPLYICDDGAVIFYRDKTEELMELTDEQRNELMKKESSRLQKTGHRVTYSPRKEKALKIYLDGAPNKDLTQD
How it was run: as §1

[4] = biological target: T3, USP48 (UniProt Q86UV5)
T3 sequence (whole entry): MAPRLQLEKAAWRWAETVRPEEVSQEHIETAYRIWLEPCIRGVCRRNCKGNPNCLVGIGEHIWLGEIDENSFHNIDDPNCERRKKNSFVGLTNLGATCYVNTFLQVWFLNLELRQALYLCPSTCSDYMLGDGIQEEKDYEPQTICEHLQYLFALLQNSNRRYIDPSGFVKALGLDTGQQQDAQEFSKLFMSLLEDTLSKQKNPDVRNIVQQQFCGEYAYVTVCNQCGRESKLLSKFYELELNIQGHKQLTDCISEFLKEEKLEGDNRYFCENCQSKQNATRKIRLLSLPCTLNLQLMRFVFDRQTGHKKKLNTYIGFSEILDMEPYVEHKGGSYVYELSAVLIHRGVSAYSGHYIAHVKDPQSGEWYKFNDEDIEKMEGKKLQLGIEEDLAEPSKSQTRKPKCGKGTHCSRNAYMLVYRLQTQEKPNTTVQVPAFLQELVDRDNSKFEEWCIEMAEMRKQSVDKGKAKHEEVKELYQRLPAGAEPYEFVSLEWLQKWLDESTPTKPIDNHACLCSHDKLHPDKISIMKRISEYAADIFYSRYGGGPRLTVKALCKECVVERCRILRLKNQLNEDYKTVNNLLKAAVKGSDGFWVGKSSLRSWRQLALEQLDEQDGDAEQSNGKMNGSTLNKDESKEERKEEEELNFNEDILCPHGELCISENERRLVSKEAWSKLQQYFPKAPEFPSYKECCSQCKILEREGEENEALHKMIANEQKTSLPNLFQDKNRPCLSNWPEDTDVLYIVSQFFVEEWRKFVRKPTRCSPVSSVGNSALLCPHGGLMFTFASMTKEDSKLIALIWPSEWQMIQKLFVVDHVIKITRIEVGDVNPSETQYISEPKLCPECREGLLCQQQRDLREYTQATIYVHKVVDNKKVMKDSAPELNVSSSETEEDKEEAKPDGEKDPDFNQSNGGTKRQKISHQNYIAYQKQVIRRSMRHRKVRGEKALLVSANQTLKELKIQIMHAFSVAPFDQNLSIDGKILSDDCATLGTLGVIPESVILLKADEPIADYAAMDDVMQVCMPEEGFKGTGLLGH
How it was run: as §1

[5] = biological target: T4, USP5 (UniProt P45974)
T4 sequence (whole entry): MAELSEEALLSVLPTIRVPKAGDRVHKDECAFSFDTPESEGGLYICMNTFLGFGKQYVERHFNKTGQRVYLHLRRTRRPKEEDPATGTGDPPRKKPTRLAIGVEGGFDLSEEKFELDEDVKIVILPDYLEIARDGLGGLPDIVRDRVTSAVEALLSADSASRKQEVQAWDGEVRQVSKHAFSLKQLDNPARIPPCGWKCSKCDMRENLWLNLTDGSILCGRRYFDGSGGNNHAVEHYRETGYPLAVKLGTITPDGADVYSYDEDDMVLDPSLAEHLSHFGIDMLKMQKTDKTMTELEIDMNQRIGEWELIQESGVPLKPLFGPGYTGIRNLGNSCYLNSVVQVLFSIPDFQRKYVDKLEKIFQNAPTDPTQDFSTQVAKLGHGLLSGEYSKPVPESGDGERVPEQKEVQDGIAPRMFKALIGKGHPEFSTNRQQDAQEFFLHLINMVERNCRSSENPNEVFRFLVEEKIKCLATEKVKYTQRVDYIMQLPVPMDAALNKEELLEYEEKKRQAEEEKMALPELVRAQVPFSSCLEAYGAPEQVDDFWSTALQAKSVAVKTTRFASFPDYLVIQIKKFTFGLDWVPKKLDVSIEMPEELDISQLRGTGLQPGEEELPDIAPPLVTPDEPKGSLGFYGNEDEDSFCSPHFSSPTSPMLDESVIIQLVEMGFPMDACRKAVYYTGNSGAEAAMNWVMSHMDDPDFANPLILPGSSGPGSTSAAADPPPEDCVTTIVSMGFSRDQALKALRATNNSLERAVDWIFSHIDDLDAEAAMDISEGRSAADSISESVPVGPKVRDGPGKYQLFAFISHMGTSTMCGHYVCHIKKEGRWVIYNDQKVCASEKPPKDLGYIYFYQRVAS
How it was run: as §1

[6] = biological target: USP54 (UniProt Q70EL1)
How it was run: as §1

[7] = biological target: USP7 (UniProt Q93009)
How it was run: as §1

[8] = biological target: T5, USP8 (UniProt P40818)
T5 sequence (whole entry): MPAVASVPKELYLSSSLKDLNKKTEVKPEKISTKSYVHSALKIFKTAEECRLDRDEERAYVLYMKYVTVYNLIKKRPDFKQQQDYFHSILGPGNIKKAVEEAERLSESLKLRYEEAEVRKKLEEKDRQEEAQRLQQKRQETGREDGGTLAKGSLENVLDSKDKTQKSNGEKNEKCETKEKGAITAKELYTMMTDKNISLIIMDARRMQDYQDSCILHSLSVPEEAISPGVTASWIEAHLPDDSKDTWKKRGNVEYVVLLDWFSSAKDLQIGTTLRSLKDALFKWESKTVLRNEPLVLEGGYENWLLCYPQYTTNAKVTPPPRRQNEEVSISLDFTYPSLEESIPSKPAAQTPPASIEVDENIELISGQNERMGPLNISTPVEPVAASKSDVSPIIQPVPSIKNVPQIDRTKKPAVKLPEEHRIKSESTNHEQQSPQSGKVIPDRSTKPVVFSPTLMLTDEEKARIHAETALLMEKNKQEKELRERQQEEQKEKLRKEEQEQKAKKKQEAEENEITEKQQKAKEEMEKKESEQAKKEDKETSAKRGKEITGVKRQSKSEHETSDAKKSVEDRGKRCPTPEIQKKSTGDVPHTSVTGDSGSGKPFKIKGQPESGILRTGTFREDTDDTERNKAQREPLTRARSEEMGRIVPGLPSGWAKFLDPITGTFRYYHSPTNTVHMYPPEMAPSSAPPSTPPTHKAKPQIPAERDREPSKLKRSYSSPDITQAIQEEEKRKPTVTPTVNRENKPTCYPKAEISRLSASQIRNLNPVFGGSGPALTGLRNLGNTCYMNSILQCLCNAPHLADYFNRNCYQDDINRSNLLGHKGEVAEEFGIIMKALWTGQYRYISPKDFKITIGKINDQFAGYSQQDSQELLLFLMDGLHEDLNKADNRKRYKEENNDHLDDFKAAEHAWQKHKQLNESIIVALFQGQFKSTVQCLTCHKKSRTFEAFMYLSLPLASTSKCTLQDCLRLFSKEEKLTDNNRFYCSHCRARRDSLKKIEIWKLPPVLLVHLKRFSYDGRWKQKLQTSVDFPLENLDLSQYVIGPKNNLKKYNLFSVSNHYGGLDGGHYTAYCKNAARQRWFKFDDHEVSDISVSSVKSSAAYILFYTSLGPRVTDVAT
How it was run: as §1

[9] = biological target: USP9X (UniProt Q93008)
How it was run: as §1

[10] = biological target: UniProt O00487
How it was run: as §1

Measured: log2 ratio of Biotin-Ahx-Ub-VS probe labelling

Sequence of USP9X (Q93008 whole entry): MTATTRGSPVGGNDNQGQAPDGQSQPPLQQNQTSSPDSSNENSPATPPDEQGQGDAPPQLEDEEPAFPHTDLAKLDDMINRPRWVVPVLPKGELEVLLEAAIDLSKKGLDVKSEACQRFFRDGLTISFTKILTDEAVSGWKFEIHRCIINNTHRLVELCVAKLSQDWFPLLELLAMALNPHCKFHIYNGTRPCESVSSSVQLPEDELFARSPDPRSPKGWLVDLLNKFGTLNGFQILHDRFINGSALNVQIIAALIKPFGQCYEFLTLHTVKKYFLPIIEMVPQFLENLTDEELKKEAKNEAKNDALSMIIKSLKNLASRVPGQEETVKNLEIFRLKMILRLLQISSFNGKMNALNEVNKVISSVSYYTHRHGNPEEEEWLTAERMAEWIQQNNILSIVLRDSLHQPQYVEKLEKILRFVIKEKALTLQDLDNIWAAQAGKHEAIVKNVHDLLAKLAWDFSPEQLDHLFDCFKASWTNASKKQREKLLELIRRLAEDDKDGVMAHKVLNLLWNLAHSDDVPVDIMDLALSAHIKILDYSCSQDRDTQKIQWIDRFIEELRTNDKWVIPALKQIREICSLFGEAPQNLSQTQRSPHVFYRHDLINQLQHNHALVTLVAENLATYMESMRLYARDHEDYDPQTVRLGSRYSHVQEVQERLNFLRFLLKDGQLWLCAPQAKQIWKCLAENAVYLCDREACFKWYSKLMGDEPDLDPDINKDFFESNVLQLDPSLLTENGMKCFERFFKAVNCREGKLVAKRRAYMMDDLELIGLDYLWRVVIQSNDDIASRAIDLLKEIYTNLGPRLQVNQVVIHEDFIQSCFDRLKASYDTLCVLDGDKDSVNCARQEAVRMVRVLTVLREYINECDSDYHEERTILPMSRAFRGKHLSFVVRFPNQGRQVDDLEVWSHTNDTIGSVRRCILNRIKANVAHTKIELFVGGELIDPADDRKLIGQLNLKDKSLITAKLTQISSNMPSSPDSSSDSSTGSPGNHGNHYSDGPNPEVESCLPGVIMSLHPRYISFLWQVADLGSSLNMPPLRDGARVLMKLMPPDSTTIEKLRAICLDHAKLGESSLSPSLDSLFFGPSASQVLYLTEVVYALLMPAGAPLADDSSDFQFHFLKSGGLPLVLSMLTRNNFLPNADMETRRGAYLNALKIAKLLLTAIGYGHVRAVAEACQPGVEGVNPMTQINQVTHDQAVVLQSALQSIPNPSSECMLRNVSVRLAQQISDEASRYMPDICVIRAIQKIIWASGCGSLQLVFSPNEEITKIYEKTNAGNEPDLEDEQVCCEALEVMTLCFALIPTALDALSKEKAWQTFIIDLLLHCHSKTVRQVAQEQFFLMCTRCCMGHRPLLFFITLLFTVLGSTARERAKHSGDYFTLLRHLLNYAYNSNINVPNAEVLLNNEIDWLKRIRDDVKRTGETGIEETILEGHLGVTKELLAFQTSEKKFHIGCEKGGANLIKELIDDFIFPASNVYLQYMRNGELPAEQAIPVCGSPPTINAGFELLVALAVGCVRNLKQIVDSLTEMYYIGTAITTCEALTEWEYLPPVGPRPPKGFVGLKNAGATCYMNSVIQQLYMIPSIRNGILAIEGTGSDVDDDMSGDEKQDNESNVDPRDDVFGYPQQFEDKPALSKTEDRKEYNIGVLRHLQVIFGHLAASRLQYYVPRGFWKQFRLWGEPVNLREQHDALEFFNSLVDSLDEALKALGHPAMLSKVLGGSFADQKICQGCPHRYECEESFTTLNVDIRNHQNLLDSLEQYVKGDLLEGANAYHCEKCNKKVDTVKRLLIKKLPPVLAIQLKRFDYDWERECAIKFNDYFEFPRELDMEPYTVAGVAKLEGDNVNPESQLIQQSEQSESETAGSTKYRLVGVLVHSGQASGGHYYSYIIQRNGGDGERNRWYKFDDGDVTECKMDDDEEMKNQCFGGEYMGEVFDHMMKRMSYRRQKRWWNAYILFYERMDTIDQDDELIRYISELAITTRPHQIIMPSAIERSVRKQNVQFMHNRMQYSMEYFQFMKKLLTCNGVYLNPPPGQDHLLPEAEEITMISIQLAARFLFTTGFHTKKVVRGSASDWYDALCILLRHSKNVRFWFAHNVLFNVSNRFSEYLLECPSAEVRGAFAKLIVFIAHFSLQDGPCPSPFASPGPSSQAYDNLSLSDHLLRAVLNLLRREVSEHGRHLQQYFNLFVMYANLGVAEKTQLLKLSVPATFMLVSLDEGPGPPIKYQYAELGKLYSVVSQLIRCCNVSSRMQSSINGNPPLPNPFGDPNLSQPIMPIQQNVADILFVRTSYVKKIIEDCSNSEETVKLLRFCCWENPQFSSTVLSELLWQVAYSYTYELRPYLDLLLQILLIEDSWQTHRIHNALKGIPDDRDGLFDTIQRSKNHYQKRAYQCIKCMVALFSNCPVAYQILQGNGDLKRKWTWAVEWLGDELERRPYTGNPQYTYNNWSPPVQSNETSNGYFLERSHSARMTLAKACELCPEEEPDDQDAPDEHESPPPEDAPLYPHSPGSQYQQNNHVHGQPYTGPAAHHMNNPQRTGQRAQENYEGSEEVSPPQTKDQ
Sequence of USP46 (P62068 whole entry): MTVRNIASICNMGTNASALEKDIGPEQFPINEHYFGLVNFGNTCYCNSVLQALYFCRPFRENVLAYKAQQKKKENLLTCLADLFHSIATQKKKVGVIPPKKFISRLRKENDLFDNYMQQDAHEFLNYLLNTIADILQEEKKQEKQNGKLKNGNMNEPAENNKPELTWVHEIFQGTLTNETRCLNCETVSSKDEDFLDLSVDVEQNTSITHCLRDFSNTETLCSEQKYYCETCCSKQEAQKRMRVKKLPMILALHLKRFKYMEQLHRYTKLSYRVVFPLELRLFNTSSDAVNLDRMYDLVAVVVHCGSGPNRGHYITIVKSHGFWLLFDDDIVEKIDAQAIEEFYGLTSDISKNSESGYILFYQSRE
Sequence of UniProt O00487 (O00487 whole entry): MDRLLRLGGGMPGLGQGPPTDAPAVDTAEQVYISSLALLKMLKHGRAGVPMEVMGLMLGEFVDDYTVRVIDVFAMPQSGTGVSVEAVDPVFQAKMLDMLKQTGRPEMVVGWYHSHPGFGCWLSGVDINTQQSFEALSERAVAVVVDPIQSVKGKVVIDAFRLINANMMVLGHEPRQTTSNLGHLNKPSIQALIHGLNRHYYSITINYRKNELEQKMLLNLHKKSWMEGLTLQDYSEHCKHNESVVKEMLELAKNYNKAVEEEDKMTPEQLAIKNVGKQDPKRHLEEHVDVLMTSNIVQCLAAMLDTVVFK
Sequence of USP7 (Q93009 whole entry, looked up): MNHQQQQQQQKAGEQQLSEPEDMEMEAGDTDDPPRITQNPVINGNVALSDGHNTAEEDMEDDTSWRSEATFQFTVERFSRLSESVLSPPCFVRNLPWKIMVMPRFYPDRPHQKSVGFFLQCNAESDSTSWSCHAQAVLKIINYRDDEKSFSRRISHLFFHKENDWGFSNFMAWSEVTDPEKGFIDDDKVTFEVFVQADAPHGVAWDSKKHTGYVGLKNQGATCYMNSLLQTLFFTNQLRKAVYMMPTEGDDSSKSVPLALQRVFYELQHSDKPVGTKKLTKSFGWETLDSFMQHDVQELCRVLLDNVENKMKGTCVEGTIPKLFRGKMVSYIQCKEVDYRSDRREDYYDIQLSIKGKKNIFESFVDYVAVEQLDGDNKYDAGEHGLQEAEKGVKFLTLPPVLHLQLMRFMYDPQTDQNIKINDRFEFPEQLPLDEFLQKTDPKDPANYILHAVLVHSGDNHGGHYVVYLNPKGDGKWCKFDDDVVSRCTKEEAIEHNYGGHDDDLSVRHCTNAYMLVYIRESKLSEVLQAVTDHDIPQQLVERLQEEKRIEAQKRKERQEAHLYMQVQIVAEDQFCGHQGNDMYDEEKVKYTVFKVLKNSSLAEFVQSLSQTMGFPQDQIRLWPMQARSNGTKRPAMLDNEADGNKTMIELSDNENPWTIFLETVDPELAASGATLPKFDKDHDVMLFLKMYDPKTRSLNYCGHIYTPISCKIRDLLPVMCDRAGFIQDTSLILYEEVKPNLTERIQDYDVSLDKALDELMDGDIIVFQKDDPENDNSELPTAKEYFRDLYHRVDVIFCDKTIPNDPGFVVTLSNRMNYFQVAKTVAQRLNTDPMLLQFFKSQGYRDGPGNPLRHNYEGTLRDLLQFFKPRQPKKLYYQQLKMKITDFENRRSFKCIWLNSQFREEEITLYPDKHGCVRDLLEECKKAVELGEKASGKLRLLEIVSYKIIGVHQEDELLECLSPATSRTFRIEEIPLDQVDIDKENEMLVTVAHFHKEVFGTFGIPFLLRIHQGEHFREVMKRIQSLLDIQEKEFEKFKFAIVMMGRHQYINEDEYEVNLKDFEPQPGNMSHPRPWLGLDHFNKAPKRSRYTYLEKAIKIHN

O=C(CCl)NCc1cccc(N2CCCC2=O)c1
inactive: [1] -0.175 | [2] 0.179 | [3] 0.109 | [4] -0.0848 | [5] 0.238 | [6] 0.342 | [7] -0.0593 | [8] -0.147 | [9] -0.272 | [10] 0.135

Cc1cccc(N(CCC#N)C(=O)CCl)c1C
inactive: [1] 0.0225 | [2] 0.0197 | [3] -0.354 | [4] -0.0383 | [5] 0.289 | [6] 0.431 | [7] -0.47 | [8] 0.0891 | [9] 0.0273 | [10] 0.0621

O=C(CCl)NCCC1=CCCCC1
inactive: [1] 0.91 | [2] -0.0411 | [3] -0.145 | [4] 0.0648 | [5] 0.0523 | [6] 0.116 | [7] -0.402 | [8] 0.244 | [9] -0.0639 | [10] -0.0958
